The target in experiment [1] is Lysosomal acid glucosylceramidase (Homo sapiens) (UniProt P04062). The experiment can be described thus: Glucocerebrosidase-p2 (AID 348; in the data active = potency below about 10 µM; note: potency is the fitted concentration of half-maximal effect). As to conditions: purified GBA, blue fluorogenic substrate, 40 min. The method in brief:
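Normal human glucocerebrosidase (0.2 nM) with blue fluorogenic substrate (80 uM final) in citrate/phosphate pH 5.9 with 10mM sodium taurocholate, 0.01% tween-20; 40 min RT, NaOH/glycine stop; fluorescence Ex 365/Em 440; AC50 from a titration from 0.6 nM upwards.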

Experiment [2] can be described thus: AP1 Signaling Pathway (AID 357).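 Note: ME-180 reporter cells stimulated with EGF at its EC50 level; % is set by controls: 0 for no effect and ±100 for the full control effect.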 The following applies: ME-180 AP-1-bla reporter, EGF-induced, beta-lactamase ratio, 5 h; at 7.69 µM (top of the series) unless noted. Put shortly: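 First, ME-180 AP-1-bla cells were cultured overnight at 37 °C in low-serum Opti-MEM. Next, titrated compounds with EC50 EGF were incubated 5 hours. Finally, CCF4 was added for 2.5 hours and the 460/530 nm ratio recorded.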

In experiment [3] the target is Cytochrome P450 1A2 (Homo sapiens) (UniProt P05177). The experiment can be described thus: p450-cyp1a2 (AID 410; calls by dose curve; note: potency is the fitted concentration of half-maximal effect). The following applies: recombinant CYP1A2, luciferin-ME demethylation, luminescence; series mostly up to 11.4 µM. The method in brief: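 O-Demethylation of luciferin 6' methyl ether by human CYP1A2 is monitored as luciferase luminescence. Substrate sits at Km (100uM); enzyme is 20nM. Values are scaled to 57 uM furafylline as maximal inhibition.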

Experiment [4] in a line: NFAT Signaling Pathway (AID 444).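 Note: carbachol stimulus at about its EC50 of 1 µM final; % is set by controls: 0 for no effect and ±100 for the full control effect.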 As to conditions: Jurkat NFAT-bla M1, carbachol, beta-lactamase ratio, 5 h; at 7.69 µM (top of the series) unless noted. The method in brief: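 Jurkat cells carrying an NFAT-driven β-lactamase reporter and co-transfected muscarinic M1 receptor were treated with compound plus carbachol (1 uM final, an EC50 level) for 5 h at 37 °C. CCF4 loading followed for 1 h at RT; 460/530 nm ratio gave %activity.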

The nature of experiment [5]: Stat Signaling Pathway (AID 446).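 Note: ME-180 cervical cancer cells given 40 pM IL-6 alongside compound; SIE-controlled beta-lactamase reporter measured as 460/530 nm FRET emission ratio; % is set by controls: 0 for no effect and ±100 for the full control effect.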 The following applies: ME-180 (cervical carcinoma) SIE beta-lactamase reporter, IL-6 stimulated, 5 h; at 7.69 µM (top of the series) unless noted. Put shortly:
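Normalization used AC90 stimulation (300 pM IL-6) and AC90 inhibition (125 nM pan-JAK inhibitor at 40 pM IL-6). The underlying signal is SIE-driven beta-lactamase in ME-180 cells after 5 h IL-6 exposure with compound.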

Experiment [6] has as its target Glucocorticoid receptor (Homo sapiens) (UniProt P04150). As to the kind of experiment: GR-GFP Redistribution (AID 450;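 active = compounds whose dose series gives a full or clear partial fitted curve of increased nuclear translocation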; note: potency is the fitted concentration of half-maximal effect). As to conditions: U2OS GR-GFP nuclear translocation, laser cytometry, 2 h.
For experiment [7] the target is unchanged. The experiment can be described thus: GR-EFC Redistribution (AID 451; calls by dose curve; note: potency is the fitted concentration of half-maximal effect). The following applies: CHO-K1 GR-EFC translocation, beta-gal luminescence, 2 h. The method in brief:
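CHO-K1 cells stably expressing nuclear-localized β-gal enzyme acceptor and GR fused C-terminally to the enzyme donor fragment; ligand-driven nuclear translocation restores β-gal by complementation. Compounds titrated up to 46 uM final, 2 h at 37 °C; luminescence read.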

The target of experiment [8] is Mitogen-activated protein kinase 10 (Mus musculus) (UniProt Q61831). The experiment can be described thus: JNK3 AlphaScreen Assay (AID 530).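 Note: kinase came from lysate of stimulated human HepG2 cells; % is set by controls: 0 for no effect and ±100 for the full control effect.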 The following applies: JNK3 lysate, c-Jun phosphorylation; series mostly up to 11.4 µM. Put shortly: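 Phosphorylation of biotinylated GST-cJun(1-79) at Ser73 is measured by AlphaScreen proximity luminescence. Enzyme is JNK3 in HepG2 lysates activated with interleukin-1beta and tumor necrosis factor alpha; ATP is 10 uM final.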
A general note: In Alpha technology, singlet oxygen from a donor bead excites a nearby acceptor bead.

Experiment [9] concerns the target 3',5'-cyclic-AMP phosphodiesterase 4B (Homo sapiens) (UniProt Q07343). The experiment can be described thus: qHTS Assay for Inhibitors of PDE-IV (AID 607; active = well fitted activation curve with a large enough effect in the main read-out, with a control signal flat, not every such curve was filed as active; note: % of control where 0% means no effect). As to conditions: HEK293 ACTOne CNG channel cells, membrane potential fluorescence; series mostly up to 22.9 µM. The method in brief: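 HEK293 ACTOne cells with CNG channel (1000/well), endogenous PDE4; membrane potential dye, compounds up to 22.9 uM final. Fluorescence Ex 535/Em 590; RO 20-1724 (100 uM final) as reference.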
Background: Quantitative high-throughput screening tests each substance at several concentrations.

This passage reports Potency, activity change, negative = inhibition and activity, negative = inhibition results from PubChem BioAssay (NCATS).

Values without a mark were called inactive. Results filed as inconclusive are left out. The source made the active and inactive calls. Unless noted, calls come from the whole dose curve; as a rule, active = well fitted curve in either direction with a large enough effect (not every such curve was filed as active); inconclusive = small, poorly fitted or top-dose-only effect, or another doubt; inactive = flat fitted curve, though single readings scatter.

Sequence of Cytochrome P450 1A2 (Homo sapiens) (P05177 whole entry, looked up): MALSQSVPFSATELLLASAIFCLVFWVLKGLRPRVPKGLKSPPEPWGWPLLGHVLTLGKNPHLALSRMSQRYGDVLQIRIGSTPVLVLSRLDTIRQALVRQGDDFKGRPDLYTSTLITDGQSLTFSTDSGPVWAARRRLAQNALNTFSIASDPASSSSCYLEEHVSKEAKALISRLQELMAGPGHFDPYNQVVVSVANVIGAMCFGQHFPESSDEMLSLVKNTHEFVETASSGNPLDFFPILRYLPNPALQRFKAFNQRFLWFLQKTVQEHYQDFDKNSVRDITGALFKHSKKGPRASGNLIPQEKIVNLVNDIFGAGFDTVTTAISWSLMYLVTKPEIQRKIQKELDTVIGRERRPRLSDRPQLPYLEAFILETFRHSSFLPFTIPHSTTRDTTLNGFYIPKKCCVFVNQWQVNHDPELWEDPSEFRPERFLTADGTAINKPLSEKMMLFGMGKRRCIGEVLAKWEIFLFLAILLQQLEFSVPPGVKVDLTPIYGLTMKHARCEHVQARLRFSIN
Sequence of 3',5'-cyclic-AMP phosphodiesterase 4B (Homo sapiens) (Q07343 whole entry, looked up): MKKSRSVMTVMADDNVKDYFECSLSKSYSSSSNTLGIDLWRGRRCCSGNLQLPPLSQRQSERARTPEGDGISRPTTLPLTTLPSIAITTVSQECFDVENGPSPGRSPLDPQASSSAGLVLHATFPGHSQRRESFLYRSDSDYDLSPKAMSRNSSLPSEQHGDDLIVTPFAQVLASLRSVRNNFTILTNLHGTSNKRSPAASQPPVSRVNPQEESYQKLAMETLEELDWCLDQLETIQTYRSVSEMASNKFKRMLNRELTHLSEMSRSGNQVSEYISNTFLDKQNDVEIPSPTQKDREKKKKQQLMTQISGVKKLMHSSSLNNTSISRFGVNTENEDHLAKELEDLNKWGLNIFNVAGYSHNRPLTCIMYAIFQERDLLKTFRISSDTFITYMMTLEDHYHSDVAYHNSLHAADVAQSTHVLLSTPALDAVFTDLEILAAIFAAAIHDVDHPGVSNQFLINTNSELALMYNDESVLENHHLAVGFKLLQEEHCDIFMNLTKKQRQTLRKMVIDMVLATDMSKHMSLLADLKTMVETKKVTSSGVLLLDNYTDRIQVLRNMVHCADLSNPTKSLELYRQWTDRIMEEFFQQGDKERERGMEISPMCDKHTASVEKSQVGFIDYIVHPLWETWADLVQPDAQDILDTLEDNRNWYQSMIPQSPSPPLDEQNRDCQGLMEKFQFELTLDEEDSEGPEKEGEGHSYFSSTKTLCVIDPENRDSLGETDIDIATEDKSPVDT
Sequence of Lysosomal acid glucosylceramidase (Homo sapiens) (P04062 whole entry, looked up): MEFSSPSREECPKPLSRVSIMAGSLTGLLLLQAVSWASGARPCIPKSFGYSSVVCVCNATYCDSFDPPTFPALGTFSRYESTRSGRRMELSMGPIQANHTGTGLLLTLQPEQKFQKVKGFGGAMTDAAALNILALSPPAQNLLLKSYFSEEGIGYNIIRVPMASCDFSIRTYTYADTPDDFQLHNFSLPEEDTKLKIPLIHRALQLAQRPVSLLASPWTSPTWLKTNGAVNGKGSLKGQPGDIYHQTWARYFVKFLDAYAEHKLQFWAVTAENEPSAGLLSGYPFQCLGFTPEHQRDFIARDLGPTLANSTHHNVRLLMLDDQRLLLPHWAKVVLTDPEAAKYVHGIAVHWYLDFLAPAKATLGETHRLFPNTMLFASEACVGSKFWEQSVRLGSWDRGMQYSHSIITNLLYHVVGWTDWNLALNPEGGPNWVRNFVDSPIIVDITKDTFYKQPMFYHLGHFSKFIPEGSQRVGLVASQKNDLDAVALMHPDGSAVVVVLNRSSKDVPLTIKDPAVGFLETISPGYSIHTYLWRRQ
Sequence of Glucocorticoid receptor (Homo sapiens) (P04150 whole entry, looked up): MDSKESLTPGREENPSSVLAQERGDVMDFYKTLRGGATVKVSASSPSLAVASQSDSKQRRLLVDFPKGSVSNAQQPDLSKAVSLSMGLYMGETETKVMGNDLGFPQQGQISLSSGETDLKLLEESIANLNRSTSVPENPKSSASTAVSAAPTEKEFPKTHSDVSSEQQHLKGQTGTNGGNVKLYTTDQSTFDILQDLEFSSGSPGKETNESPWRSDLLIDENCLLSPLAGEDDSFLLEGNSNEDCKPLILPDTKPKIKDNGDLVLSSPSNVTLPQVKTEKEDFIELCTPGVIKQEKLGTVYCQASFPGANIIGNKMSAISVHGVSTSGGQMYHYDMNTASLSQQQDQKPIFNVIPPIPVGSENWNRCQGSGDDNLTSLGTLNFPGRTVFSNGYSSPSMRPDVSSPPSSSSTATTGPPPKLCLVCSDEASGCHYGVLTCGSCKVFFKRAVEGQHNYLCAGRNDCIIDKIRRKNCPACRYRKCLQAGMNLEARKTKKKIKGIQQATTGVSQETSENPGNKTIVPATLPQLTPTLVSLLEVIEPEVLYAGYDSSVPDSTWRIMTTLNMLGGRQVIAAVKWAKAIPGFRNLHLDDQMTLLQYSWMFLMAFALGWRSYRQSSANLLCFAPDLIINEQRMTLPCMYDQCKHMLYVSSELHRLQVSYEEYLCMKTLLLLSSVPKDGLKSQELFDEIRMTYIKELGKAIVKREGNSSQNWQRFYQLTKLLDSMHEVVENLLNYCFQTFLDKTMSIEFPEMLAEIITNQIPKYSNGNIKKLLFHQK

Turning to `O=C(O)C(Cc1ccccc1-c1ccccc1)C(=O)O`, the Potency in [1] is greater than 11.4 µM; in experiment [6], greater than 46 µM; in experiment [7] it was greater than 9.22 µM. The figures for the activity change, negative = inhibition in experiment [2] and in experiment [4] were 12.3% and 3.57%, respectively. Besides, the Potency entry in [3], in experiment [8] and in experiment [9] was “inactive” throughout. In [5], the activity, negative = inhibition was -0.388%.

As to `CN(C)CCNS(=O)(=O)N(C)C`, the Potency is greater than 11.4 µM in experiment [1], greater than 46 µM in experiment [6] and greater than 9.22 µM in experiment [7]. For the same compound, the activity change, negative = inhibition was -0.375% in [2] and 3.58% in experiment [4]. Besides, the Potency result in [3], in experiment [8] and in [9] was “inactive” each time. The activity, negative = inhibition in [5] is 4.72%.

Turning to `CN(C)c1ccc(C2N([C@H](C#N)c3ccc(N(C)C)cc3)CCCN2[C@@H](C#N)c2ccc(N(C)C)cc2)cc1` (stereo partly specified), the Potency is greater than 11.4 µM in [1], 5.01 µM (active) in experiment [3], greater than 46 µM in experiment [6] and greater than 9.22 µM in experiment [7]. The figures for the activity change, negative = inhibition in experiment [2] and in experiment [4] were 0.74% and -11.3%, respectively. In addition, the activity, negative = inhibition in [5] is 6.93%. In addition, the Potency result in experiment [8] and in experiment [9] was “inactive” in each case.

Consider `CC(=O)C=NCC(=O)O`, for which the Potency is greater than 11.4 µM in experiment [1], greater than 46 µM in experiment [6] and greater than 9.22 µM in experiment [7]. Besides, the activity change, negative = inhibition was -0.671% in experiment [2] and 3.49% in experiment [4]. Further, the Potency entry in experiment [3], in [8] and in experiment [9] was “inactive” each time. Also, the activity, negative = inhibition in [5] is -0.18%.

For `CC(C)(C)CNCCO`, the Potency in experiment [1] is greater than 11.4 µM; in experiment [6], greater than 46 µM; in experiment [7], greater than 9.22 µM. Further, the figures for the activity change, negative = inhibition in experiment [2], in [3] and in experiment [4] were -7.33%, 6.2% [at 2.29 µM] and 4.1%, respectively. In experiment [5], the activity, negative = inhibition was 7.24%. Moreover, the Potency entry in [8] and in [9] was “inactive” each time.

On to `CN(C)Cc1cc(Cl)c(O)c(CN(C)C)c1`, for which the Potency was greater than 11.4 µM in [1], greater than 46 µM in experiment [6] and greater than 9.22 µM in experiment [7]. Further, the results for the activity change, negative = inhibition in experiment [2] and in [4] were 0.0803% and 15.1%, respectively. In addition, the Potency entry in experiment [3], in experiment [8] and in experiment [9] was “inactive” each time. For the same compound, the activity, negative = inhibition in [5] was -1.91%.

As for `O=C(O)c1c(-c2c3ccc(=O)cc-3oc3cc(O)ccc23)cc2ccccc2c1-c1ccccc1`, the Potency in experiment [1] was greater than 11.4 µM; in experiment [6] it was greater than 46 µM; in experiment [7], greater than 9.22 µM. For the same compound, the figures for the activity change, negative = inhibition in [2], in experiment [3] and in experiment [4] were 8.03%, -17.6% [at 2.29 µM] and 2.16%, respectively. Moreover, the activity, negative = inhibition in experiment [5] is 3.5%. In addition, the Potency entry in [8] and in experiment [9] was “inactive” in each case.

For `O=[N+]([O-])c1ccc(Cl)c(CNc2ncnc3c2ncn3[C@@H]2CCCCO2)c1`, the Potency in experiment [1] was greater than 11.4 µM; in experiment [3], 5.01 µM (active); in [6], greater than 46 µM; in [7], greater than 9.22 µM. Also, the activity change, negative = inhibition was -3.17% in [2] and 6.3% in [4]. The activity, negative = inhibition in [5] is 1.26%. The Potency result in experiment [8] and in [9] was “inactive” throughout.

As for `C#CCOCCCC(=O)O`, the Potency in experiment [1] was greater than 11.4 µM; in experiment [6], greater than 46 µM; in experiment [7] it was greater than 9.22 µM. Also, the values for the activity change, negative = inhibition in experiment [2] and in experiment [4] were -3.26% and 0.738%, respectively. Further, the Potency result in [3], in [8] and in experiment [9] was “inactive” throughout. The activity, negative = inhibition in [5] is 4.1%.

With `O=C1COC(c2ccccc2O)=NN1CCCN1CCCC1`, the Potency is greater than 11.4 µM in [1], greater than 46 µM in [6] and greater than 9.22 µM in experiment [7]. The results for the activity change, negative = inhibition in experiment [2] and in [4] were 5.73% and -11.6%, respectively. The Potency entry in experiment [3], in [8] and in experiment [9] was “inactive” each time. The activity, negative = inhibition in experiment [5] was 5.21%.

On to `Nc1nc2c(c(=O)[nH]1)CN(c1ccc(S(N)(=O)=O)cc1)CN2`, for which the Potency in [1] is greater than 11.4 µM; in experiment [6], greater than 46 µM; in experiment [7], greater than 9.22 µM. For the same compound, the activity change, negative = inhibition in experiment [2] is -2.56%; in experiment [3], 8.8% [at 2.29 µM]; in [4] it was 12%. Besides, the activity, negative = inhibition in [5] was 1.71%. Besides, the Potency result in [8] and in [9] was “inactive” in each case.

Regarding `C[N+]1(C)CCc2cc(O)c(O)cc2[C@H]1Cc1ccc(O)c(O)c1`, the Potency in [1] was greater than 11.4 µM; in experiment [6], greater than 46 µM; in experiment [7] it was greater than 9.22 µM. Moreover, the figures for the activity change, negative = inhibition in experiment [2], in [3] and in experiment [4] were -2.63%, -12.1% [at 2.29 µM] and -9.29%, respectively. Also, the activity, negative = inhibition in [5] was 6.76%. The Potency entry in experiment [8] and in experiment [9] was “inactive” throughout.

With `Cc1ccc(NC(=O)c2ccccc2C(=O)O)cc1C`, the Potency in [1] is greater than 11.4 µM; in [3], 3.98 µM (active); in [6] it was greater than 46 µM; in experiment [7], greater than 9.22 µM. In addition, the activity change, negative = inhibition in experiment [2] was -1.74%; in experiment [4], -27.9%. For the same compound, the activity, negative = inhibition in experiment [5] was -5.42%. In addition, the Potency entry in experiment [8] and in [9] was “inactive” each time.

In the case of `C[C@@H]1C[C@H](C)CN(S(=O)(=O)c2cc(Cl)c(Oc3ccc([N+](=O)[O-])cc3Cl)c(Cl)c2)C1`, the Potency in experiment [1] is greater than 11.4 µM; in [6] it was greater than 46 µM; in experiment [7], greater than 9.22 µM. For the same compound, the activity change, negative = inhibition is 16.4% in experiment [2] and -22.6% in experiment [4]. Also, the Potency entry in experiment [3], in experiment [8] and in [9] was “inactive” in each case. Also, in experiment [5], the activity, negative = inhibition was 20.1%.
